Assay outcomes as filed in PubChem.
In the library only some 5% were active in any assay of this set; here they are far more common.
Vaccinia Venus = vaccinia inhibition (Venus reporter); Vaccinia virus Venus reporter expression, fluorescence; Potency, µM (highest dose often 36.5 µM), for the others: at the highest dose activity change, negative = inhibition, usual class: inhibitors; 330,000 compounds, 0.46% hits; calls by dose curve; tested in A549 cells; further: potency means the concentration at half of the fitted maximal effect; nearly all actives have a fitted effect of over 30% in size
LmPK inh = LmPK (Leishmania mexicana) enzyme inhibition; Q27686; purified LmPK, Kinase-Glo ATP luminescence, 1 h; Potency, µM (titrated, usually from 57.5 µM), for inactives: top-dose activity change, negative = inhibition, most hits filed as inhibitors; 290,000 compounds, 0.37% hits; further: potency means the concentration at half of the fitted maximal effect
Target sequence (Q27686 whole entry, looked up): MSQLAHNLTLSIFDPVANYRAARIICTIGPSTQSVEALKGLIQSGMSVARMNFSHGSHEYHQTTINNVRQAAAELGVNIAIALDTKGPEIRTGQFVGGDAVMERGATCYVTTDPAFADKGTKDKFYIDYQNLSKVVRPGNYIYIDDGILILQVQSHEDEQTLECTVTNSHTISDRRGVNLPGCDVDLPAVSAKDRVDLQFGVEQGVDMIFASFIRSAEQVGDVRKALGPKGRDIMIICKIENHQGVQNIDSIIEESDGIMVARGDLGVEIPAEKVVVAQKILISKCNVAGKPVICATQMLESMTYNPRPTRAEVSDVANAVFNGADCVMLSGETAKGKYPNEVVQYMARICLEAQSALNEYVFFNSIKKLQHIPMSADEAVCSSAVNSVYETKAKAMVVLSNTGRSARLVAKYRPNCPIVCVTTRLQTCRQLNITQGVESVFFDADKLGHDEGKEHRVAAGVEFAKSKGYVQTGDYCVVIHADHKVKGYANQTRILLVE
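Pyruvate kinase activity monitored as ATP production (luciferase luminescence). Conditions: 0.1 nM enzyme, 0.5 mM PEP, 0.1 mM ADP, 1 h, RT; normalized against uninhibited and no-enzyme wells.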
Tb PYK inh = T. brucei pyruvate kinase inhibition. TbPYK enzyme, Kinase-Glo Plus ATP luminescence, 45 min. Potency, µM (highest dose often 76.8 µM), inactives show top-dose activity, negative = inhibition, actives largely listed as inhibitors. 410,000 compounds, 0.12% hits. Q57TT1; further: potency means the concentration at half of the fitted maximal effect; nearly all actives have a fitted effect of over 50% in size
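Luminescent Kinase-Glo Plus end-point after 45 min room-temperature reaction of T. brucei pyruvate kinase started with 130 uM ADP (final). Buffer TEA 50 mM pH 7.2 with KCl, MgCl2, BSA, Tween-20; titration-based qHTS with fitted concentration-effect curves.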
HCMV inh = blocks human cytomegalovirus replication | HFF cells, HCMV-luciferase reporter, 72 h; active compounds read low | activity change, negative = inhibition, % at 57.5 µM | 410,000 compounds, 4.5% hits | AID 1259415; in the data active means activity change below about -60%; inconclusive means no clear call, values can overlap the other calls; inactive means above about -39%
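Cell-based, HFFs, 1000 cells/well, 16 h 37C; cpds in DMSO + HCMV-luc, MOI 1 PFU/cell; 72 h 37C; OneGlo luminescence after 5 min RT; norm. to buffer vs Salinomycin 10uM.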
VACV mCherry inh = vaccinia inhibition (mCherry reporter). Vaccinia virus mCherry reporter infection, fluorescence. Potency, µM (doses to about 36.5 µM), without a hit: at the highest dose activity change, negative = inhibition, actives largely listed as inhibitors. 310,000 compounds, 0.63% hits. AID 720579; calls by dose curve; tested in A549 cells; further: potency means the concentration at half of the fitted maximal effect; nearly all actives have a fitted effect of over 35% in size
An asterisk follows results filed as active; ! = not active in a repeat; [ ] = another dose, or the depositor's remark. Unless noted, the call rests on the fitted dose curve; in most records, active means well fitted curve in the direction sought with a large enough effect; inconclusive means small, poorly fitted or top-dose-only effect, or another doubt; inactive means no such curve, though single readings can be large; an effect the other way counts as inactive or inconclusive. On the % scale 0 is the no-effect control and ±100 the full control effect.

What do the screens show for `Cc1ccc(CS(=O)(=O)Cc2ccc(C(=O)NCc3cccs3)o2)cc1`?
Vaccinia Venus: -3%; LmPK inh: 1%; Tb PYK inh: 6%; HCMV inh: -89*; VACV mCherry inh: 0%

What do the screens show for `Clc1ccc(-n2nnnc2-c2cnc(-c3ccncc3)nc2-c2cccs2)cc1`?
LmPK inh: 2%; Tb PYK inh: 1%; HCMV inh: -62*

Results for Cc1ccccc1NC(=O)Cn1c(=O)n(Cc2ccc3c(c2)OCO3)c(=O)c2oc3ccccc3c21 ?
Vaccinia Venus: inconclusive; Tb PYK inh: -3%; HCMV inh: -16; VACV mCherry inh: -6%

What do the screens show for `CC(C)CN(C(=O)COC(=O)C12CC3CC(CC(O)(C3)C1)C2)c1c(N)n(Cc2ccccc2)c(=O)[nH]c1=O`?
Vaccinia Venus: -15%; Tb PYK inh: -9%; HCMV inh: inconclusive; VACV mCherry inh: -11%

What do the screens show for `Cc1cc(C)c(S(=O)(=O)Nc2ccc(-c3cn4ccccc4n3)cc2)c(C)c1`?
Vaccinia Venus: -26%; LmPK inh: -2%; Tb PYK inh: -13%; HCMV inh: inconclusive

Results for O=C(CCc1ccccc1)Nc1ccc2c(c1)C(=O)OC2 ?
Vaccinia Venus: -3%; LmPK inh: -4%; Tb PYK inh: -8%; VACV mCherry inh: -18%

What do the screens show for `Cc1ccccc1NC(=S)N=Nc1c(O)n(C)c2ccc(S(=O)(=O)N3CCOCC3)cc12`?
Vaccinia Venus: -23%; LmPK inh: 7%; Tb PYK inh: 0%; HCMV inh: inconclusive; VACV mCherry inh: -14%

Results for CS(=O)(=O)n1nc(-c2ccc(Cl)cc2)nc1N ?
Vaccinia Venus: -10%; LmPK inh: -1%; Tb PYK inh: 3%; HCMV inh: 5; VACV mCherry inh: inactive

How did CN(CC(=O)Nc1cccc(F)c1)CC(=O)Nc1ccccc1[N+](=O)[O-] do in these assays?
Vaccinia Venus: -14%; LmPK inh: 0%; Tb PYK inh: -1%; HCMV inh: -87*; VACV mCherry inh: -1%

How did CN1C(=O)c2ccccc2Sc2ccc(NC(=O)NCc3cccc(Cl)c3)cc21 do in these assays?
Vaccinia Venus: -27%; Tb PYK inh: -5%; HCMV inh: -33; VACV mCherry inh: -11%

Results for O=C(c1ccccc1)c1ccccc1N1C(=O)C=CC1=O ?
Vaccinia Venus: -19%; LmPK inh: 14µM*; Tb PYK inh: 5µM*; HCMV inh: -93*; VACV mCherry inh: -20%

What do the screens show for `CCOC(=O)c1cnc2c3c(noc13)CCC2`?
HCMV inh: -101*

Results for O=C(NC(c1cccnc1)C(F)(F)F)c1cc(COc2ccc3c(c2)CCCC3)on1 (stereo unspecified) ?
LmPK inh: 12%; Tb PYK inh: 0%; HCMV inh: -82*

How did CC(C)NC(=O)Cn1cc(C(=O)c2ccccc2)c2ccccc21 do in these assays?
LmPK inh: -5%; Tb PYK inh: 3%; HCMV inh: 96

What do the screens show for `CC1CCCCC1NC(=S)Nc1cccc(S(=O)(=O)N(C)C)c1` (stereo unspecified)?
Vaccinia Venus: -1%; LmPK inh: 12%; Tb PYK inh: 1%; HCMV inh: -68*; VACV mCherry inh: -3%

What do the screens show for `O=C1COc2ccc(S(=O)(=O)N3CCN(c4cccc(C(F)(F)F)c4)CC3)cc2N1`?
Vaccinia Venus: -22%; LmPK inh: -12%; Tb PYK inh: -10%; HCMV inh: 0; VACV mCherry inh: -6%

Results for Cc1ccc(C)c(NC(=O)CCOc2ccccc2)c1 ?
Vaccinia Venus: -16%; LmPK inh: 2%; Tb PYK inh: 1%; HCMV inh: -67*!; VACV mCherry inh: inactive

What do the screens show for `CCOC(=O)N1CCN(C(=O)CCNS(=O)(=O)c2ccc(C)c(C)c2)CC1`?
Tb PYK inh: 3%; HCMV inh: 16

How did CC1(C)NC(=S)NC1=S do in these assays?
Vaccinia Venus: -11%; Tb PYK inh: 1%; HCMV inh: -100*; VACV mCherry inh: -15%

Results for CCCn1c2ccccc2c2cnn(CC(=O)NC3CCC(C)CC3)c(=O)c21 (stereo unspecified) ?
Vaccinia Venus: -2%; LmPK inh: 10%; Tb PYK inh: 1%; HCMV inh: 20; VACV mCherry inh: -12%

Results for COc1ccc(Nc2nccc3[nH]c(-c4cccc(F)c4)cc23)cc1 ?
HCMV inh: -34

What do the screens show for `CS(=O)(=O)N1CCc2cc(C(=O)Nc3cccc([N+](=O)[O-])c3)ccc21`?
Vaccinia Venus: -11%; LmPK inh: -1%; Tb PYK inh: 6%; HCMV inh: 43; VACV mCherry inh: -12%

Results for COC(=O)C1=C(C)N(C)C(=O)NC1c1ccc(O)c(Cl)c1 (stereo unspecified) ?
LmPK inh: 1%; Tb PYK inh: 0%; HCMV inh: -26

Results for Cc1nc([N+](=O)[O-])c(Br)n1CC(=O)c1ccccc1 ?
Vaccinia Venus: 2.2µM*; LmPK inh: -9%; Tb PYK inh: -2%; HCMV inh: 2

How did CC(=O)Oc1ccccc1/C=C1\CCOC1=O do in these assays?
Vaccinia Venus: -25%; LmPK inh: 4%; Tb PYK inh: -8%; HCMV inh: -62*; VACV mCherry inh: -19%

What do the screens show for `COc1cc(CNc2ncnc3c2ncn3[C@H]2CN(Cc3cc(OC)c(OC)c(OC)c3)C[C@@H](CO)O2)cc(OC)c1OC`?
Vaccinia Venus: 3%; Tb PYK inh: 3%; HCMV inh: 49; VACV mCherry inh: -4%

What do the screens show for `CC(C)c1ccc(C(=O)Nc2ccc(CN3CCOCC3)cc2)cc1`?
Vaccinia Venus: -18%; LmPK inh: 3%; Tb PYK inh: 0%; HCMV inh: -83*; VACV mCherry inh: -14%

How did Cc1cccc(C)c1-n1nnnc1C(c1ccnc2ccccc12)N1CCCC1 (stereo unspecified) do in these assays?
Vaccinia Venus: -9%; Tb PYK inh: 7%; HCMV inh: -16; VACV mCherry inh: -3%

How did COc1ccc(N=Nc2ccc(O)c3ncccc23)cc1 do in these assays?
LmPK inh: 2%; Tb PYK inh: -1%; HCMV inh: active

Results for Cc1ccnc2nc(C(=O)Nc3ccc4c(c3)OCO4)nn12 ?
Vaccinia Venus: -3%; LmPK inh: 16µM*; Tb PYK inh: -21%; HCMV inh: 50; VACV mCherry inh: -17%

How did COC(=O)/C(=C\c1cc(OC)c(OC)c(OC)c1)c1nc2ccccc2[nH]1 do in these assays?
Vaccinia Venus: -11%; LmPK inh: -7%; Tb PYK inh: -7%; HCMV inh: -98*; VACV mCherry inh: -20%

How did CCOC(=O)Cn1c(C)c(Br)c(=O)c2cccc(C)c21 do in these assays?
Vaccinia Venus: -3%; LmPK inh: -1%; Tb PYK inh: -2%; HCMV inh: 28; VACV mCherry inh: -11%
